Data taken from the supplement of paper PMC12645437, “Orthogonal IMiD-Degron Pairs Induce Selective Protein Degradation in Cells” (ACS Chemical Biology, 2025).
Whole data set: some 8,300 sequences, median “log2 fold change of degron read counts, EGFP-low vs EGFP+ sorted cells (limma voom), compound-induced degradation” near -1.1, cut for the highest 2% near 3.2. The entries come from a sample that favours the highest values as a whole.

T1: CRBN, Q96SW2
T1 chain: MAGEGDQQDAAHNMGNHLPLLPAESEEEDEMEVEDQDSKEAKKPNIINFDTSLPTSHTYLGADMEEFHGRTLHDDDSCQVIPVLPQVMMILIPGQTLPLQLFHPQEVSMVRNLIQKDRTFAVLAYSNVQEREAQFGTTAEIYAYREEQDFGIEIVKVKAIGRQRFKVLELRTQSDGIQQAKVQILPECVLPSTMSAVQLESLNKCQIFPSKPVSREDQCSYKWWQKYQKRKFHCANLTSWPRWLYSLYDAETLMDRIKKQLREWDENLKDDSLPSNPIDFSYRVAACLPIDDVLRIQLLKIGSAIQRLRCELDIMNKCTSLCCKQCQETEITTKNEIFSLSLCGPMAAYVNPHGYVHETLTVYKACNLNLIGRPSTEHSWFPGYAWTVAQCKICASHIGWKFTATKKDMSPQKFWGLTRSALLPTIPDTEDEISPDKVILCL

B1: 46F_47C_49N_50Q_52G_53R_54T_55F_67L_, Q9UKT9 (peptide)
chain: FCCNQCGRTFTQKGNLLRHIKL
B2: 46F_47K_49N_50Q_52G_53R_54H_55F_67L_, Q9UKT9 (peptide)
chain: FKCNQCGRHFTQKGNLLRHIKL
B3: 46F_47I_49E_50I_52G_53A_54F_55F_67L_, Q9UKT9 (peptide)
chain: FICEICGAFFTQKGNLLRHIKL
B4: 46F_47E_49S_50V_52G_53H_54C_55F_67L_, Q9UKT9 (peptide)
chain: FECSVCGHCFTQKGNLLRHIKL
B5: 46F_47C_49N_50V_52G_53A_54V_55F_67L_, Q9UKT9 (peptide)
chain: FCCNVCGAVFTQKGNLLRHIKL
B6: 46F_47V_49N_50Q_52G_53H_54Y_55F_67L_, Q9UKT9 (peptide)
chain: FVCNQCGHYFTQKGNLLRHIKL
B7: 46F_47F_49N_50Q_52G_53H_54D_55F_67L_, Q9UKT9 (peptide)
chain: FFCNQCGHDFTQKGNLLRHIKL
B8: 46F_47S_49E_50V_52G_53A_54C_55F_67L_, Q9UKT9 (peptide)
chain: FSCEVCGACFTQKGNLLRHIKL
B9: 46F_47R_49E_50V_52G_53A_54C_55F_67L_, Q9UKT9 (peptide)
chain: FRCEVCGACFTQKGNLLRHIKL
B10: 46F_47T_49E_50V_52G_53A_54C_55F_67L_, Q9UKT9 (peptide)
chain: FTCEVCGACFTQKGNLLRHIKL
B11: 46F_47Q_49E_50V_52G_53A_54C_55F_67L_, Q9UKT9 (peptide)
chain: FQCEVCGACFTQKGNLLRHIKL
B12: 46F_47I_49E_50V_52G_53A_54C_55F_67L_, Q9UKT9 (peptide)
chain: FICEVCGACFTQKGNLLRHIKL
B13: 46F_47Y_49E_50V_52G_53A_54C_55F_67L_, Q9UKT9 (peptide)
chain: FYCEVCGACFTQKGNLLRHIKL
B14: 46F_47M_49E_50V_52G_53A_54C_55F_67L_, Q9UKT9 (peptide)
chain: FMCEVCGACFTQKGNLLRHIKL
B15: 46F_47L_49E_50V_52G_53A_54C_55F_67L_, Q9UKT9 (peptide)
chain: FLCEVCGACFTQKGNLLRHIKL
B16: 46F_47V_49E_50V_52G_53A_54C_55F_67L_, Q9UKT9 (peptide)
chain: FVCEVCGACFTQKGNLLRHIKL
B17: 46L_47G_49E_50I_52G_53F_54P_55C_67L_, Q9UKT9 (peptide)
chain: LGCEICGFPCTQKGNLLRHIKL
B18: 46F_47E_49E_50I_52G_53R_54N_55F_67L_, Q9UKT9 (peptide)
chain: FECEICGRNFTQKGNLLRHIKL
B19: 46L_47M_49E_50I_52G_53F_54F_55C_67L_, Q9UKT9 (peptide)
chain: LMCEICGFFCTQKGNLLRHIKL
B20: 46F_47N_49E_50I_52G_53H_54G_55F_67L_, Q9UKT9 (peptide)
chain: FNCEICGHGFTQKGNLLRHIKL
B21: 46F_47T_49P_50V_52G_53A_54Q_55F_67L_, Q9UKT9 (peptide)
chain: FTCPVCGAQFTQKGNLLRHIKL
B22: 46F_47K_49P_50I_52G_53H_54L_55F_67L_, Q9UKT9 (peptide)
chain: FKCPICGHLFTQKGNLLRHIKL
B23: 46F_47T_49N_50V_52G_53A_54G_55F_67L_, Q9UKT9 (peptide)
chain: FTCNVCGAGFTQKGNLLRHIKL
B24: 46L_47Q_49E_50I_52G_53F_54D_55C_67L_, Q9UKT9 (peptide)
chain: LQCEICGFDCTQKGNLLRHIKL
B25: 46L_47T_49N_50Q_52G_53F_54Q_55C_67L_, Q9UKT9 (peptide)
chain: LTCNQCGFQCTQKGNLLRHIKL
B26: 46F_47R_49D_50I_52G_53A_54Y_55F_67L_, Q9UKT9 (peptide)
chain: FRCDICGAYFTQKGNLLRHIKL
B27: 46F_47M_49D_50I_52G_53A_54C_55F_67L_, Q9UKT9 (peptide)
chain: FMCDICGACFTQKGNLLRHIKL
B28: 46F_47T_49D_50I_52G_53A_54C_55F_67L_, Q9UKT9 (peptide)
chain: FTCDICGACFTQKGNLLRHIKL
B29: 46F_47S_49D_50I_52G_53A_54C_55F_67L_, Q9UKT9 (peptide)
chain: FSCDICGACFTQKGNLLRHIKL
B30: 46F_47A_49D_50I_52G_53A_54C_55F_67L_, Q9UKT9 (peptide)
chain: FACDICGACFTQKGNLLRHIKL
B31: 46F_47W_49D_50I_52G_53A_54C_55F_67L_, Q9UKT9 (peptide)
chain: FWCDICGACFTQKGNLLRHIKL
B32: 46F_47F_49D_50I_52G_53A_54C_55F_67L_, Q9UKT9 (peptide)
chain: FFCDICGACFTQKGNLLRHIKL
B33: 46F_47Q_49D_50I_52G_53A_54C_55F_67L_, Q9UKT9 (peptide)
chain: FQCDICGACFTQKGNLLRHIKL
B34: 46F_47Y_49D_50I_52G_53A_54C_55F_67L_, Q9UKT9 (peptide)
chain: FYCDICGACFTQKGNLLRHIKL
B35: 46F_47E_49D_50I_52G_53A_54C_55F_67L_, Q9UKT9 (peptide)
chain: FECDICGACFTQKGNLLRHIKL
B36: 46F_47C_49D_50I_52G_53A_54C_55F_67L_, Q9UKT9 (peptide)
chain: FCCDICGACFTQKGNLLRHIKL
B37: 46F_47R_49D_50I_52G_53A_54C_55F_67L_, Q9UKT9 (peptide)
chain: FRCDICGACFTQKGNLLRHIKL
B38: 46F_47H_49D_50I_52G_53A_54C_55F_67L_, Q9UKT9 (peptide)
chain: FHCDICGACFTQKGNLLRHIKL

Target: T1, CRBN, Q96SW2
Assay: log2 fold change of degron read counts, EGFP-low vs EGFP+ sorted cells (limma voom), compound-induced degradation; higher = more compound-induced degradation of the degron-EGFP fusion; degrons are variants of IKZF1/3 zinc finger 2; compound dose not given here
Conditions: Jurkat, 18 h
[1] = compound: compound 19 (5-tert-butyl-thalidomide)
[2] = compound: compound 22 (5-morpholino-thalidomide)
[3] = compound: compound 33 (diphenyl IMiD analogue)
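Further: pooled lentiviral library of zinc finger degron-EGFP fusions in mCherry-positive Jurkat cells, FACS-sorted after compound exposure, with degron abundance counted by next-generation sequencing.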

Row | Sequence | log2 fold change of degron read counts [1] | log2 fold change of degron read counts [2] | log2 fold change of degron read counts [3] | log2 fold change of degron read counts (compound: thalidomide)
1 | B1 | -2.96 | -2.98 | -2.8 | -2.49
2 | B2 | -2.42 | -3.25 | -2.92 | -2.39
3 | B3 | -1.14 | 0.177 | 1.46 | 0.874
4 | B4 | -2.85 | -3.1 | -2.83 | -3.04
5 | B5 | -1.07 | -0.182 | 1.49 | -0.139
6 | B6 | -3.08 | -3.34 | -2.73 | -2.44
7 | B7 | -3.06 | -4.05 | -2.94 | -2.8
8 | B8 | 3.26 | 2.28 | 2.54 | 1.34
9 | B9 | -0.334 | -0.2 | 1.72 | 1.5
10 | B10 | 1.37 | 2.52 | 2.51 | 2.66
11 | B11 | 0.807 | 2.69 | 2.23 | 3.69
12 | B12 | -0.743 | 2.1 | 2.52 | 2.75
13 | B13 | 3.74 | 3.85 | 3.1 | 1.37
14 | B14 | -0.094 | 0.00255 | 2.45 | 1.45
15 | B15 | 0.437 | -0.686 | 1.57 | 1.59
16 | B16 | -0.0594 | 1.78 | 2.4 | 2.7
17 | B17 | -1.16 | -1.81 | -2.14 | -1.69
18 | B18 | -2.61 | -2.28 | -0.395 | -0.731
19 | B19 | -0.461 | -0.234 | 1.75 | 0.617

Row | Sequence | log2 fold change of degron read counts [1] | log2 fold change of degron read counts [2] | log2 fold change of degron read counts [3] | log2 fold change of degron read counts (compound: thalidomide)
20 | B20 | -2.44 | -2.67 | -3.6 | -2.95
21 | B21 | 0.0342 | 2.63 | 2.78 | 2.72
22 | B22 | -2.52 | -3 | -3.86 | -2.43
23 | B23 | -0.827 | -0.181 | 0.811 | 0.259
24 | B24 | -2.82 | -2.45 | -2.23 | -1.2
25 | B25 | -2.38 | -2.53 | -1.48 | -1.47
26 | B26 | -1.87 | -1.92 | -0.0846 | 0.62
27 | B27 | -1.13 | -0.637 | 1.57 | -0.555
28 | B28 | 1.04 | 1.6 | 1.21 | 0.886
29 | B29 | 1.95 | 1.34 | 1.4 | -0.055
30 | B30 | 2.85 | 0.596 | -0.194 | -1.27
31 | B31 | 3.31 | 3.65 | 1.33 | -0.4
32 | B32 | 3.31 | 3.14 | 1.33 | -1.14
33 | B33 | -0.256 | 2.12 | 1.17 | 3.3
34 | B34 | 3.33 | 3.42 | 1.9 | -0.704
35 | B35 | -0.944 | -2.76 | 0.061 | 0.157
36 | B36 | 1.6 | 1.36 | 1.87 | 0.543
37 | B37 | -1.25 | -1.11 | 1.03 | 0.116
38 | B38 | 1.53 | 1.18 | -0.205 | -1.25
